The list is not random: actives were taken first. Their share in the collection is about 0.78%.
PKA-R1A act: activates the PKA-R1A holoenzyme complex | PKA-R1A dissociation, Cy5-IP20 fluorescence polarization; scaled: DMSO 0%, 113 µM cGMP 100% | activation, % at 11.4 µM | 340,000 tested, 0.083% active | P00514+P68181;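 active means percent activation above the mean of all tested compounds plus 3 SD, cut at about 19% in these data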;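 further: higher means more PKAc released from R1A so a rise in polarization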
Yeast superoxide: lowers age-related superoxide in aged yeast cells; S. cerevisiae aged cells, superoxide DHE fluorescence; hits give low values; superoxide response (% of plate mean), % at 10 µM; 330,000 tested, 0.18% active; AID 2690;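 active means superoxide response under a set limit, about three screen SD below normal, cut at about 65% in these data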;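 further: yeast aged for seven days with compound at 30 °C before DHE staining; 100% = average MFI of all compound-treated wells on the plate with controls excluded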
PKA-R2B activ: PKA-R2B complex activation. P22694+P31323. PKA-R2B holoenzyme dissociation, Cy5-IP20 fluorescence polarization; R2B truncated from residue 108, S112A mutant; 0% DMSO only, 100% 113 µM cGMP. activation, % at 11.4 µM. 340,000 tested, 0.079% active. AID 504700;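 active means activation above a cutoff set at the mean over all compounds plus 3 SD, cut at about 18% in these data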;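 further: higher means more holoenzyme dissociation and a rise in polarization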
Target sequence (P31323 whole entry, looked up, other chains not shown, the tested form may be a part): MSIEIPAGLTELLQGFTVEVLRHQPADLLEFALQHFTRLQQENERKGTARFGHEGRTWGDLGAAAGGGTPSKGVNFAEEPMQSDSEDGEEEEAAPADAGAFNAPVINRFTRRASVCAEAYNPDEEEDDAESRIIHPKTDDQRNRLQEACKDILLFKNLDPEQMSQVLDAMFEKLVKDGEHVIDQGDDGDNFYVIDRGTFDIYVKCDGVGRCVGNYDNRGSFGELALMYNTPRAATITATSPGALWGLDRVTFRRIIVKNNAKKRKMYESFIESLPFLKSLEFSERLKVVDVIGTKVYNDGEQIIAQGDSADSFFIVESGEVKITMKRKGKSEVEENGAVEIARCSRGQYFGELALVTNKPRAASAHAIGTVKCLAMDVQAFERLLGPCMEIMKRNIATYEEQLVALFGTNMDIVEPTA
PolyA inh: yeast polyadenylation inhibition; AID 1875; activity score, % at 12 µM; 300,000 tested, 0.02% active; S. cerevisiae SKY197-pL101 polyadenylation reporter, beta-gal luminescence; efflux-impaired pdr1/pdr3 knockout yeast; score 100 = 6 SD above DMSO;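 active means lowest replicate activity score at least 50, where 100 means six control SD above control mean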;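 further: yeast exposed to compound for 9 h at 30 °C; higher score means more reporter readthrough which indicates perturbed polyadenylation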
V-ATPase pH: alters yeast V-ATPase proton transport. AID 504577. 350,000 tested, 0.37% active. response, % at 10 µM. S. cerevisiae, pHLuorin cytosolic pH fluorescence; in the data active means response mostly above about 7.3%, no sharp cut-off; inactive means mostly below about 5.4%; further: actives read high
JMJD2C inh: inhibitors of human GASC-1 (JMJD2C) demethylase; Q9H3R0; GST-JMJD2C(1-420) H3K9me3 demethylation, DELFIA europium; inhibition, % at 2.35 µM; 330,000 tested, 0.069% active; AID 2099;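 active means more than half of a compound's replicate wells show inhibition beyond 50%, single wells judged on their own value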;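 further: signal counts dimethyl H3K9 product captured on neutravidin plate; 0% = median of DMSO wells and 100% = 0.3 times that DMSO median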
CR mimetic CP: confirmation of caloric restriction mimetics inhibiting yeast age-related superoxide; superoxide response (% of plate), % at 10 µM; 850 tested, 1% active; S. cerevisiae aging, superoxide DHE fluorescence; hits give low values; shares compounds with Yeast superoxide;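 active means superoxide signal below 65% of the plate average of sample wells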;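 further: cells aged with compound for 7 days at 30 degrees C before staining; 100% equals mean DHE fluorescence of all compound wells on the plate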
DHE counter: compound alters DHE oxidation or fluorescence in yeast | 850 tested, under 10 active | fluorescence response, % at 10 µM | S. cerevisiae BY4741, flow cytometry; hits give low values | shares compounds with Yeast superoxide | AID 435000;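 active means fluorescence response below 15%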;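 further: percent of the mean fluorescence averaged over all compound wells on the plate; lower means stronger quenching of DHE signal or ROS scavenging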
An asterisk follows results filed as active; ? = inconclusive; . = no result given.

SMILES | PKA-R1A act | Yeast superoxide | PKA-R2B activ | PolyA inh | V-ATPase pH | JMJD2C inh | CR mimetic CP | DHE counter
Cc1ccc(C(=O)N2CCN(c3cccc(Cl)c3)CC2)cc1C | 2 | 103 | 6 | 34 | -4 | 3 | 109 | 100
CC(C)(C)c1cc(C(=O)N2CCc3ccccc3C2)ccn1 | 10 | 94 | -13 | -32 | -3 | -1 | . | .
CCOc1ccc(S(=O)(=O)N2CCCC2)cc1 | -7 | 112 | -6 | -3 | -3 | 17 | 110 | 109
O=C(Nc1ccc2nc3ccccc3nc2c1)c1ccc(Br)cc1 | -10 | 99 | -3 | -2 | -35 | 2 | 93 | 113
CC1CC2OC2CC1COC(=O)C1CC2OC2CC1C (stereo not given) | -2 | . | 0 | . | 2 | . | . | .
CCOc1ccc(NS(=O)(=O)c2ccc(N)cc2)cc1 | -2 | 101 | -4 | ? | -3 | -8 | 98 | 90
CCn1c(=O)c(C(=O)NCc2ccc(OC)c(OC)c2)c(O)c2ccccc21 | -8 | 96 | 6 | 0 | 5 | 2 | . | .
Cc1nc(-c2ccc(S(=O)(=O)Nc3cc(S(=O)(=O)N(C)C)ccc3C)s2)cs1 | 0 | 64* | 1 | 5 | -1 | -4 | 114 | 117
COc1cc(C2CC(=O)N(CC(=O)NCC3CCCO3)c3ccccc3S2)cc(OC)c1OC (stereo not given) | -6 | 95 | -2 | -6 | -2 | -3 | . | .
O=C(NCc1ccc(Cl)cc1)C1CCCN(c2cnccn2)C1 (stereo not given) | -5 | 65* | 0 | 5 | -4 | -21 | 112 | 112
Cc1nc2cc(NC(=O)Nc3ccccc3Cl)ccc2n1C | -2 | 101 | -1 | 0 | 3 | -3 | . | .
COc1ccc(-c2sc3cc4c(cc3c2C#Cc2ccc(N)cc2)OCO4)cc1 | 6 | 100 | 3 | . | -6 | . | . | .
COC(=O)Cn1cc(/C=C(/C#N)C(=O)N2CCOCC2)c2ccccc21 | -2 | 107 | -5 | -4 | 2 | 8 | . | .
CCn1c2ccccc2c2cc(NC(C)=O)ccc21 | -2 | 111 | 1 | -8 | 4 | -15 | 107 | 105
O=C(Cc1ccccc1F)Nc1cc(S(=O)(=O)N2CCOCC2)ccc1N1CCCC1 | . | 94 | . | . | . | -12 | 110 | 105
Cc1ccc(C)c(NS(=O)(=O)c2ccccc2C)c1 | 2 | 103 | -2 | . | 5 | 5 | 91 | 93
CCCC(=O)Nc1ccc(NC(=O)C2CC2)cn1 | -2 | 99 | -5 | 20 | -1 | 1 | . | .
COc1ccc(C(=O)N2CCN(c3ccccc3OC)CC2)cc1 | -16 | 109 | -12 | 5 | -1 | 6 | 97 | 91
O=C(c1ccccc1)N1CCN(c2ccc(Cl)cc2)CC1 | -4 | 85 | 4 | 1 | -4 | 4 | 90 | 90
COc1cccc(NC(=O)[C@H](CC(C)C)NC(=O)N2CCn3c2nc2ccccc23)c1 | -7 | 89 | 1 | -12 | -4 | -1 | . | .
CCCn1c(=O)c(C(=O)NCc2ccc(OC)c(OC)c2)c(O)c2ccccc21 | -1 | 63* | -3 | -8 | -5 | -4 | 109 | 108
COc1cccc(-c2cc(C(=O)NCCCn3ccnc3)no2)c1 | -1 | 85 | -4 | -2 | 4 | ? | . | .
Cc1ccc(S(=O)(=O)N2CC(O)CC2C(=O)O)cc1 (stereo not given) | -5 | 92 | -14 | 2 | -1 | 3 | 110 | 109
COc1ccc(C)cc1S(=O)(=O)Nc1ccc(F)cc1 | -5 | 111 | -1 | -6 | -1 | -9 | 115 | 96
O=C(c1ccccc1)N1CCN(c2ccccc2)CC1 | 1 | . | -7 | . | 2 | . | . | .
SMILES | PKA-R1A act | Yeast superoxide | PKA-R2B activ | PolyA inh | V-ATPase pH | JMJD2C inh | CR mimetic CP | DHE counter
Cc1cccc(NC(=O)C2CCN(S(=O)(=O)c3cccc4nonc34)CC2)c1 | -4 | 96 | 4 | 2 | -1 | -11 | . | .
COc1ccc(C)cc1NC(=O)CN1CCN(c2ccccn2)CC1 | 4 | 103 | 1 | 21 | 1 | -39 | 107 | 93
COc1cc(/C=C(\C#N)C(=O)NC(C)C)cc(Cl)c1O | -3 | 96 | -6 | -9 | -2 | 22 | 106 | 92
Cc1cc(N(CCO)CCO)nc(-n2nc(C)cc2C)n1 | -2 | 113 | -1 | -7 | 0 | -13 | . | .
CC(C)=NNc1nc2sc3c(c2c(=O)[nH]1)CC(C)(C)OC3 | -6 | 50* | 4 | 3 | 3 | -4 | 95 | 92
COc1ccc(/C(C#N)=C/c2ccccn2)cc1 | 2 | 58* | -4 | -7 | 2 | -1 | 122 | 109
CN(C)c1ccc(NC(=O)c2cccc(C(=O)Nc3ccc(N(C)C)cc3)n2)cc1 | -13 | 65* | -3 | -11 | -3 | . | 113 | 100
Cc1ccc(C)c(S(=O)(=O)Nc2ccc(O)cc2)c1 | -2 | 92 | -7 | 17 | -1 | -2 | 108 | 111
Cc1ccc(S(=O)(=O)N2CCC(C(=O)N3CCC[C@H]3C(=O)NCC(C)C)CC2)cc1 | -6 | 99 | -3 | -3 | 5 | -9 | . | .
COc1cc(OC)cc(C(=O)NNC(=O)c2cc(S(=O)(=O)N3CCOCC3)ccc2F)c1 | -6 | 82 | -5 | . | -9 | 3 | . | .
CCSc1ncc(Cl)c(C(=O)Nc2ccc(S(N)(=O)=O)cc2)n1 | 5 | 63* | 3 | 18 | 4 | 1 | 102 | 102
CC(=O)OC1(C(C)=O)CCC2C3CC4OC45CC(O)CCC5(C)C3CCC21C (stereo not given) | -11 | . | -10 | . | -3 | . | 121 | 115
CCOC(=O)CSc1nc(C)c(C(C)=O)cc1C(N)=O | 5 | 99 | 11 | 21 | 6 | 0 | . | .
Cc1cc(C)c(S(=O)(=O)Nc2ccc(O)cc2)cc1C | -5 | 106 | -4 | 11 | -2 | -8 | . | .
COC(=O)c1ccc(/C=C2/SC(=S)N(CCC(=O)NCCCN3CCOCC3)C2=O)cc1 | -2 | 98 | -1 | -10 | 10 | 15 | . | .
CCCCCCCCCCCC(=O)NC1CCS(=O)(=O)C1 (stereo not given) | 5 | 118 | 7 | 20 | 3 | 14 | . | .
COc1cccc(C(=O)N2C(C(=O)O)CSC2c2ccccc2Cl)c1 (stereo not given) | -7 | 114 | 0 | 0 | 1 | 0 | . | .

Screening results as filed in PubChem.
